Screening data deposited in PubChem by several laboratories.
PABP polyA inh – PABP-poly(A) binding inhibition. P11940. 290,000 tested, 1% active. calls only at 35 µM. AID 2014. PABP-poly(A) RNA binding, fluorescence polarization;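 also: calls also rest on retests at 20 µM and on dose response follow-up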
eIF4H FP inh – inhibitors of RNA binding by human eIF4H; eIF4H fluorescence polarization binding assay; inhibition, % at 35 µM; 290,000 tested, 0.94% active; AID 2012;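 also: calls also rest on retests at 20 µM and on dose response follow-up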
eIF4E-4G inh – blocks eIF4E binding to eIF4G | 220,000 tested, 0.37% active | TR-FRET eIF4E-eIF4GI(517-606) binding, 2 h | P63073+Q04637 | inhibition, % at 21.7 µM | AID 782;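 active = inhibition above about 30%, limit read from the data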;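 also: 0% = full FRET control wells and 100% = background wells lacking eIF4GI fragment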
PABP1 MLLE inh – blocks PAM2 peptide binding to the PABP1 MLLE domain. 360,000 tested, 0.36% active. P11940. inhibition, % at 20 µM. GST-MLLE / FITC-PAM2 fluorescence polarization; in the data active = inhibition above about 35%, passing the limit was not always enough;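 also: plate controls were DMSO wells with GST-MLLE for no effect and wells lacking GST-MLLE protein for full effect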
The depositor's hits bear a star; i = inactive; ? = inconclusive; · = no result given; + = active, no number; [ ] = remark or other dose. Sampled rows, rich in hits. Any-hit rate of the full collection: about 1.5%. Unless noted, no rule for the calls is given here.

SMILES | PABP polyA inh | eIF4H FP inh | eIF4E-4G inh | PABP1 MLLE inh
Cc1ccc(C(O)c2ncc(-c3cccc4ccccc34)[nH]2)cc1F (configuration not stated) | · | · | · | 15.3
CSc1ccc(C2C(C#N)=C(N)Oc3c2ccc(=O)c2c(C)oc(C)c32)cc1 (configuration not stated) | + | 52.4* | -4.8 | -86.8
CCOC(=O)C1=CCN(S(=O)(=O)c2cccc(Cl)c2)C1c1ccc(F)cc1 (configuration not stated) | · | · | · | -6.8
N#Cc1cccc(NC(=O)c2cc(C3CCCCN3C(=O)c3ccccn3)on2)c1 (configuration not stated) | · | · | · | 15.3
O=C1NNC(c2ccccc2)=N/C1=C\c1ccccc1Cl | i | -4.9 | -2.0 | -25.3
Cn1c(=O)c2ncn(CC(=O)Nc3ccc4c5c(cccc35)CC4)c2n(C)c1=O | + | 47.2* | 3.4 | 7.3
CCOc1ccccc1NC(=O)CCS(=O)(=O)c1ccc(Br)cc1 | + | 84.5* | · | 8.6
Cc1c(C(=O)N/N=C/c2ccc(-c3ccccc3[N+](=O)[O-])o2)sc(N)c1C#N | + | 73.2* | 4.7 | 1.2
CCC(=O)Nc1sc2c(c1C(N)=O)CCN(Cc1ccccc1)C2 | + | 95.5 | · | 2.6
O=c1[nH]c(/C=C\c2ccc(O)c(O)c2)nc(O)c1[N+](=O)[O-] | + | 50.1* | · | 7.6
O=C1C2=C(SCCS2)C(=O)N1CCCO | + | 101.3* | 0.7 | 57.7*
O=C(O)CCC(=O)Nc1sc2c(c1C(=O)Nc1cccc3ccccc13)CCCCC2 | + | 57.5* | 0.7 | -78.4
CN1CCN(c2nc3ccccc3nc2C(C#N)S(=O)(=O)c2ccccc2)CC1 (configuration not stated) | ? | ? | -7.5 | ·
O=c1c2ccccc2nc(-c2ccco2)n1/N=C/c1ccco1 | + | 96.6* | -0.3 | 6.0
Cc1nc(NS(=O)(=O)c2ccccc2)sc1NC(=O)OC(C)C | i | -3.0 | · | 38.6*
Cc1ccc(C)n1-c1nccc(-c2cccs2)n1 | + | 90.6* | -5.5 | -5.7
O=C(COC(=O)/C=C/c1ccco1)NCc1ccccc1Cl | i | -2.1 | -0.2 | 4.4
CCN(CC)S(=O)(=O)c1cccc(NC(=O)COC(=O)/C=C/c2ccco2)c1 | i | 69.2* | 4.3 | 7.6
N=c1c(C(=O)NCc2ccco2)cc2c(=O)n3ccccc3nc2n1Cc1ccc(Cl)cc1 | i | 52.3 | · | -23.9
CN(c1ccc(OCC(=O)OCC(=O)Nc2ccccc2)cc1)S(=O)(=O)c1cccs1 | + | + | -4.2 | 3.0
Cc1ccc(C2CC2C(=O)NNC(=S)Nc2ccc(Cl)cc2)cc1 (configuration not stated) | i | 13.9 | 0.2 | 44.1*
Cc1cc2c(c(=O)o1)C(c1ccc([N+](=O)[O-])o1)C(C#N)=C(N)O2 (configuration not stated) | + | 93.0* | 0.8 | 13.6
N=c1c(C(=O)NCc2ccco2)cc2c(=O)n3ccccc3nc2n1Cc1ccccc1 | + | 76.7* | -0.8 | -18.7
COC(=O)c1[nH]c2ccc(Br)cc2c1NC(=O)CN1CCN(C2CCCCC2)CC1 | + | -11.6 | -3.2 | -112.1
O=C(Nc1cccc2ccccc12)c1nn(C23CC4CC(CC(C4)C2)C3)cc1[N+](=O)[O-] | i | -0.1 | -6.8 | 4.9
SMILES | PABP polyA inh | eIF4H FP inh | eIF4E-4G inh | PABP1 MLLE inh
O=C(c1cccn2c(=O)c3cc(Cl)ccc3nc12)N1CCN(Cc2ccc3c(c2)OCO3)CC1 | i | -5.0 | 46.1*[fluorescence artefact?] | 5.0
O=C(/C=C/c1ccc([N+](=O)[O-])cc1)c1ccco1 | i | -3.9 | · | -2.4
COc1ccccc1C1c2[nH]c3ccccc3c2CCN1Cc1ccc(NC(C)=O)s1 (configuration not stated) | i | 0.6 | 88.8* | 6.6
O=C(CCN1CCOCC1)NNC(=S)NC(=O)c1ccccc1 | i | 2.3 | 0.7 | 38.4*
CN(C)Cc1cc(O)c(CN(C)C)cc1O | i | 79.7 | 16.4 | 78.6*
COc1cc2c(cc1OC)CN(C(=O)CCN1C(=O)C3CCCCC3C1=O)CC2 (configuration not stated) | + | 6.2* | 1.2 | 5.0
O=C(NC1=NCCS1)c1csc2ccccc12 | i | -3.5 | 7.6 | 35.9*
O=C(/C=C/c1cccs1)Nc1nc(-c2ccccc2)cs1 | i | -5.2 | 3.2 | 4.9
CCC(C)NC(=O)COC(=O)Cc1sc(N)nc1-c1ccc(C)cc1 (configuration not stated) | i | ? | 0.6 | -3.3
COCCNC(=O)C1CCCN(C(=O)c2ccc(OC)c(F)c2)CC1 (configuration not stated) | · | · | · | 8.9
CC1(C(=O)NCc2cccc3ccccc23)CCN1C(=O)Cc1ccc(-c2ccccc2)cc1 (configuration not stated) | · | · | · | -4.9
CC(C)C[C@H](NC(=O)c1[nH]cnc1C(=O)Nc1ccccc1F)C(=O)OC(C)(C)C | · | · | · | 4.3
CCOC(=O)c1ccccc1NC(=O)COC(=O)CCNS(=O)(=O)c1cccs1 | · | · | · | 4.2
O=c1cc(-c2ccc(O)c(O)c2)oc2cc(O[C@@H]3O[C@H](CO)[C@@H](O)[C@H](O)[C@H]3O)cc(O)c12 | · | · | · | -13.1
COc1ccc(NC(=O)Nc2sc(NS(=O)(=O)c3ccccc3)nc2C)cc1 | i | -4.0 | -2.5 | 40.3*
Cc1ccc(NC(=O)c2ncn(CCCN[C@H](C)c3cccc4ccccc34)n2)cc1C | · | · | · | -2.9
Cc1ccc(C(=O)Nc2cccc(-c3cnc4ccccc4n3)c2)cc1 | i | -1.7 | -3.0 | 3.9
COCCNC(=O)CSc1nc2ccccc2c(=O)n1-c1cccc(OC)c1 | i | -7.3 | -1.9 | -1.9
CC(C)(C)OC(=O)CN1C(=O)NC(Cc2c[nH]c3ccccc23)C1=O (configuration not stated) | i | -5.2 | · | -3.9
CCCCCCCCC[n+]1cccc2c3ccccc3ccc21 | i | -8.2 | -2.9 | -9.2
CCCC(=O)NC(=S)Nc1sc2c(c1C(N)=O)CCC2 | + | 91.0 | -2.7 | 14.1
Cc1ccccc1NC(=O)Cn1nnc2c(cnn2-c2ccc(F)cc2)c1=O | i | -12.4 | 41.2*[fluorescence artefact?] | -15.0
CN(C)CCN1C(=O)c2cccc3cc([N+](=O)[O-])cc(c23)C1=O | · | · | · | 81.4*
COc1ccccc1N(CC(=O)NCCc1ccccc1)C(=O)CCC(=O)Nc1cc(C)ccn1 | i | 3.5 | · | -0.5
CCc1nc2c(OCc3cc(Cl)cc(Cl)c3)cccn2c1N(C)C(=O)Nc1ccccc1OC | · | · | · | -1.9
SMILES | PABP polyA inh | eIF4H FP inh | eIF4E-4G inh | PABP1 MLLE inh
CN(C)c1ccc(N=Cc2ccco2)cc1 | i | 38.0 | 5.4 | 13.6
COc1ccc(C(=O)OCC(=O)NCc2ccco2)cc1OC | i | 89.3* | -1.0 | -10.5
O=C(NCCc1ccccc1)c1c[nH]c2ccccc2c1=O | · | · | · | -1.1
Cc1ccc(C(=O)N/C(=C/c2ccco2)C(=O)N2CCCCC2)cc1 | i | 0.2 | · | -12.3
C=CCO/N=C(/C)c1ccc(Oc2cnccn2)cc1 | + | 7.9* | -0.3 | 1.8
COC/C=C/C1=CC2=CC(=O)C(C)(OC(=O)c3cnc4ccccc4n3)C(=O)C2=CN1c1ccccc1 (configuration not stated) | + | 62.8* | 5.2 | ·
